Experimental findings from PubChem BioAssay (NCATS) are described below.

Test [1] in a line: Cell Viability - NIH 3T3 (AID 541; active = well fitted curve in the direction sought with a large enough effect; an effect the other way counts as inactive or inconclusive;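 note: cells exposed to compound for 40 hours; plate controls were DMSO alone for no effect and tamoxifen positive control for full effect; nearly all actives have a fitted effect of over 25% in size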). The conditions noted are these: NIH 3T3 cell viability, qHTS; activity change, negative = cytotoxicity: at 92.2 µM (top of the series). Put shortly: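 qHTS format; 40 hr compound exposure, 37 °C; CellTiter-Glo luminescence (cellular ATP) read-out after 20 min at RT. Decrease in ATP = cytotoxicity; AC50 from standard Hill fit.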
For test [2], the target named is Estrogen receptor (Homo sapiens) (UniProt P03372). In words: qHTS assay for small molecule antagonists of estrogen receptor alpha signaling (AID 588513; active = well fitted curve in the direction sought with a large enough effect in the signal ratio, with a control signal flat, not every such curve was filed as active; the % refers to the signal ratio; note: % is set by controls: 0 for no effect and ±100 for the full control effect). Put shortly:
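ER-alpha-UAS-bla GripTite HEK 293 cells in 2% charcoal/dextran-treated FBS medium; compounds titrated (1:2, duplicate), then stimulated with 0.5 nM 17-beta-estradiol for 18 h at 37C. CCF4 beta-lactamase fluorescence; Hill-fit IC50 and efficacy.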
On the technique in general: In qHTS, concentration-response curves come from the screen itself.

In test [3] the target is Peroxisome proliferator-activated receptor gamma (Homo sapiens) (UniProt P37231). Description: qHTS assay for small molecule agonists of peroxisome proliferator-activated receptor gamma signaling (AID 588536; active = well fitted curve in the direction sought with a large enough effect in the signal ratio, with a control signal flat, not every such curve was filed as active; the % refers to the signal ratio;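 note: 0% = DMSO basal wells and 100% = rosiglitazone at 2 µM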). Put shortly: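 This is an agonist-mode beta-lactamase reporter assay in HEK293 PPAR-gamma-UAS-bla cells with 1% charcoal/dextran FBS. Compound titrations ran 16 h at 37 C before CCF4 detection. EC50 and efficacy are Hill fits scaled to 2 uM rosiglitazone (100%) and DMSO basal.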

Test [4] has the same target. In words: qHTS assay for small molecule antagonists of peroxisome proliferator-activated receptor gamma signaling (AID 588537; active = well fitted inhibition curve with a large enough effect in the signal ratio, with a control signal flat, not every such curve was filed as active; the % refers to the signal ratio;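 note: reporter cells co-stimulated with 50 nM rosiglitazone agonist during compound treatment; % of control where 0% means no effect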). The essentials:
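Read-out: CCF4 fluorescence (ex 405, em 460/530 nm) after 2 h at RT. Cells were HEK293 carrying a UAS-bla reporter and treated 16 h at 37 C with compound plus rosiglitazone (50 nM final). Normalized to rosiglitazone and DMSO.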

In test [5] the target is Vitamin D3 receptor (Homo sapiens) (UniProt P11473). Description: qHTS assay for small molecule agonists of vitamin D receptor signaling (AID 588543).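 Note: 0% = DMSO basal and 100% = reference agonist control.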 Put shortly: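 VDR-UAS-bla HEK293T cells, 2000/well, 2% charcoal-stripped FBS; compound titration 16 h at 37 C; CCF4 beta-lactamase ratio read. Normalized to 50 nM 1-alpha,25-dihydroxyvitamin D3 (100%) and DMSO; Hill fit gives EC50, efficacy.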

For test [6], the target named is Thyroid hormone receptor beta (Homo sapiens) (UniProt P10828). In words: qHTS assay for small molecule agonists of thyroid hormone receptor beta signaling (AID 588545).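 Note: 0% = DMSO only and 100% = 10 nM T3.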 The essentials: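 Efficacy and EC50 values derive from Hill fits of qHTS titration data, normalized to 10 nM T3 and DMSO-only wells. HEK 293 reporter cells were stimulated for 18 hrs at 37 C, with beta-lactamase activity measured by CCF4 fluorescence.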

Test [7] has the same target. In words: qHTS assay for small molecule antagonists of thyroid hormone receptor beta signaling (AID 588547; active = well fitted inhibition curve with a large enough effect in the signal ratio, with a control signal flat, not every such curve was filed as active; the % refers to the signal ratio;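 note: cells stimulated with 0.4 nM T3 agonist during compound exposure; % is set by controls: 0 for no effect and ±100 for the full control effect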). As to conditions: TR-UAS-bla HEK293, beta-lactamase ratio, antagonist mode, 18 h. Put shortly: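 TR-UAS-bla GripTite HEK293 cells in 2% charcoal/dextran FBS medium; compounds 0.59 nM to 92 uM with T3 at 0.4nM final, 18 h at 37 C. Beta-lactamase read by CCF4 fluorescence (460/530 nm); Hill fits gave IC50 and efficacy.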

Test [8] in a line: qHTS assay for small molecule disruptors of the mitochondrial membrane potential - 5 hr assay (AID 651755). Note: nearly all actives have a fitted effect of over 40% in size. Note: potency is the fitted concentration of half-maximal effect. The essentials: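 Read-out: ratiometric Mito-MPS fluorescence, green monomer (ex 490/em 535) vs red mitochondrial aggregate (ex 540/em 590). HepG2 cells treated 5 hr at 37C before 30 min dye loading.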
The target in test [9] is Nuclear receptor ROR-gamma (Homo sapiens) (UniProt P51449). In words: qHTS assay for small molecule antagonists of the retinoid-related orphan receptor gamma (ROR-gamma) signaling pathway (AID 651802; active = well fitted curve in the direction sought with a large enough effect; an effect the other way counts as inactive or inconclusive;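 note: CHO cells with doxycycline-induced ROR-gamma expression; luciferase reporter luminescence driven by ROR response element; % is set by controls: 0 for no effect and ±100 for the full control effect; nearly all actives have a fitted effect of over 60% in size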). Put shortly: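 Luciferase read-out: ONE-Glo luminescence after 30 min at room temperature, following 16hr doxycycline induction at 37C, 5% CO2 of CHO cells with TET-inducible ROR and RORE-LUC reporter; decreased luminescence = reduced reporter activity.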

The nature of test [10]: qHTS assay for small molecule agonists of the antioxidant response element (ARE) signaling pathway measured by Nrf2-dependant transcriptional activity (AID 720636; active = well fitted curve in the direction sought with a large enough effect in the repeat runs; an effect the other way counts as inactive or inconclusive;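 note: HepG2 cells with an ARE-driven luciferase reporter; % of control where 0% means no effect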). Put shortly: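 ONE-Glo luminescence, read 30 min after reagent addition at room temperature, reflected ARE reporter activity in HepG2 cells that had been incubated with compound for 16 hr at 37 C in 1% dialyzed FBS.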

The target in test [11] is Bile acid receptor (Homo sapiens) (UniProt Q96RI1). In words: qHTS assay for small molecule agonists of farnesoid X receptor signaling (AID 588527).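 Note: 0% = vehicle basal and 100% = reference agonist.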 As to conditions: HEK293T FXR-UAS-bla, beta-lactamase ratio, 16 h; stronger effect = higher value. Put shortly:
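Agonist-mode beta-lactamase reporter in GeneBLAzer FXR-UAS-bla HEK293T cells, titration up to 92 uM, 16 h exposure at 37 C, CCF4 fluorescence. Response scaled to DMSO (0%) and 100 uM chenodeoxycholic acid (100%), then Hill-fitted for EC50 and efficacy.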

For test [12], the target named is Glucocorticoid receptor (Homo sapiens) (UniProt P04150). Description: qHTS assay for small molecule agonists of glucocorticoid receptor signaling (AID 588532; active = well fitted curve in the direction sought with a large enough effect in the signal ratio, with a control signal flat; the % refers to the signal ratio;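 note: 100% = dexamethasone at 0.1 µM and 0% = DMSO only wells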). As to conditions: HeLa MMTV-bla, beta-lactamase ratio, agonist, 18 h; stronger effect = higher value; percent of dexamethasone control, DMSO zero. Put shortly:
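MMTV-bla HeLa beta-lactamase reporter cells in 1% charcoal/dextran FBS medium, compounds up to 92 uM for 18 h at 37 C, CCF4 readout; normalized to 0.1 uM dexamethasone (100%), EC50 and efficacy from Hill fits.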

The target of test [13] is Peroxisome proliferator-activated receptor delta (Homo sapiens) (UniProt Q03181). In words: qHTS assay for small molecule agonists of peroxisome proliferator-activated receptor delta signaling (AID 588534).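 Note: 0% = DMSO basal wells and 100% = positive control agonist at 10 µM.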 Put shortly:
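Titration series tested in agonist mode on beta-lactamase reporter cells; 18 hrs at 37 C after a 5 hr pre-incubation. Readout: CCF4 fluorescence, 2 hrs RT. Hill equation gives EC50 and maximal response.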

Test [14] can be described thus: qHTS assay for small molecule activators of the nuclear factor-kappa B (NF-kB) signaling pathway (AID 651749; active = well fitted activation curve with a large enough effect in the signal ratio; the % refers to the signal ratio; note: % of control where 0% means no effect). As to conditions: NF-kB-bla ME-180 cells, beta-lactamase FRET ratio, 16 h; stronger effect = higher value. Put shortly:
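NF-kB-bla ME-180 cells, 2,000/well; 23 nL compound or DMSO pinned; 16 hr, 37C/5% CO2; beta-lactamase FRET read-out.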

In test [15] the target is Glucocorticoid receptor (Homo sapiens) (UniProt P04150). In words: qHTS assay for small molecule antagonists of glucocorticoid receptor signaling (AID 588533; active = well fitted inhibition curve with a large enough effect in the signal ratio, with a control signal flat, not every such curve was filed as active; the % refers to the signal ratio;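 note: cells stimulated with 2 nM dexamethasone as agonist; % is set by controls: 0 for no effect and ±100 for the full control effect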). The essentials:
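Antagonist-mode qHTS: compound titrations added to GRE-bla HeLa cells, then dexamethasone 2 nM final; 18 h, 37 C. CCF4 FRET fluorescence normalized to dexamethasone and DMSO; IC50 from Hill fit.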

A short description of test [16]: qHTS assay for small molecule antagonists of peroxisome proliferator-activated receptor delta signaling (AID 588535).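 Note: cells co-treated with a PPAR-delta agonist as stimulator during compound exposure.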 As to conditions: HEK293T PPARd-UAS-bla, beta-lactamase FRET ratio, 18 h; 460 nm channel. The essentials: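 Beta-lactamase reporter read-out (405 nm excitation, 460/530 nm emission) after CCF4 loading for 2 hrs at RT. HEK293T PPAR-delta-UAS-bla cells, 2% charcoal/dextran FBS, compounds for 18 hrs at 37 C. Hill fit gave IC50 and efficacy.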

Test [17] deals with Tumor necrosis factor (Homo sapiens) (UniProt P01375). Description: qHTS assay to identify small molecules that stimulate Tumor Necrosis Factor-alpha (TNF-alpha) secretion (AID 651757; active = well fitted curve in the direction sought with a large enough effect in the signal ratio; the % refers to the signal ratio; note: 0% is about no effect). Put shortly:
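THP-1 cells, 3000/well; compound 17 hrs, 37 C; add cryptate/XL665 anti-TNF-alpha antibody pair; 3 hr RT; TR-FRET (HTRF) read of secreted TNF-alpha. Quantitative HTS format.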

The nature of test [18]: qHTS assay to identify small molecules that stimulate interleukin-8 (IL-8) secretion (AID 651758; active = well fitted activation curve with a large enough effect in the signal ratio; the % refers to the signal ratio; note: 0% is about no effect). The essentials: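 Compounds are added to THP-1 cells (2000 per well) and left 16 hrs at 37 C. A labeled anti-IL-8 antibody pair is then added, and IL-8 secretion is measured by time-resolved FRET after 1-3 hrs at room temperature.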
A short description of test [19]: qHTS assay for environmental chemicals that activate the Aryl hydrocarbon Receptor (AhR) signaling pathway (AID 651777; active = well fitted curve in the direction sought with a large enough effect; an effect the other way counts as inactive or inconclusive; note: % of control where 0% means no effect; nearly all actives have a fitted effect of over 15% in size). As to conditions: 1A2-DRE human hepatoma cells, luciferase, 24 h; activation: stronger effect = higher value. The essentials: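 Following a 24 hr incubation with test chemicals at 37 C and 5% CO2, 1A2-DRE human hepatoma cells received One-Glo reagent; after 30 min at room temperature, luciferase output reflected CYP1A2 induction via AhR.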

Values joined by “and” are separate entries in the source; they are usually repeats but may differ in a detail not shown here. Identical values can stand only once. Records with an inconclusive call do not appear. Active and inactive are the calls of the source. Unless noted, calls come from the whole dose curve.

Sequence of Nuclear receptor ROR-gamma (Homo sapiens) (P51449 whole entry, looked up): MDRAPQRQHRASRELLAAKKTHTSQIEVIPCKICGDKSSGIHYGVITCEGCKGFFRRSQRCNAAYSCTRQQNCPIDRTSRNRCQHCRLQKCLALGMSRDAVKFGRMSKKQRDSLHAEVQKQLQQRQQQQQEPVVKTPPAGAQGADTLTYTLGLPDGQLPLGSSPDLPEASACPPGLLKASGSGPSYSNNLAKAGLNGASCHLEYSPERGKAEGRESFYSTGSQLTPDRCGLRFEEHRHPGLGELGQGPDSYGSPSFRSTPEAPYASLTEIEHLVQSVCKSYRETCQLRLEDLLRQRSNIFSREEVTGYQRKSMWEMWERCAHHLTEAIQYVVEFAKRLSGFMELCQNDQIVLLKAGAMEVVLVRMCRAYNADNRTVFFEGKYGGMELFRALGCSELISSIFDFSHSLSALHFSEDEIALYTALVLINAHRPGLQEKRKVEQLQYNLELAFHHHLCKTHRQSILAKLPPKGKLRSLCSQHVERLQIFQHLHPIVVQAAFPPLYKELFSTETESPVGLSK
Sequence of Glucocorticoid receptor (Homo sapiens) (P04150 whole entry, looked up): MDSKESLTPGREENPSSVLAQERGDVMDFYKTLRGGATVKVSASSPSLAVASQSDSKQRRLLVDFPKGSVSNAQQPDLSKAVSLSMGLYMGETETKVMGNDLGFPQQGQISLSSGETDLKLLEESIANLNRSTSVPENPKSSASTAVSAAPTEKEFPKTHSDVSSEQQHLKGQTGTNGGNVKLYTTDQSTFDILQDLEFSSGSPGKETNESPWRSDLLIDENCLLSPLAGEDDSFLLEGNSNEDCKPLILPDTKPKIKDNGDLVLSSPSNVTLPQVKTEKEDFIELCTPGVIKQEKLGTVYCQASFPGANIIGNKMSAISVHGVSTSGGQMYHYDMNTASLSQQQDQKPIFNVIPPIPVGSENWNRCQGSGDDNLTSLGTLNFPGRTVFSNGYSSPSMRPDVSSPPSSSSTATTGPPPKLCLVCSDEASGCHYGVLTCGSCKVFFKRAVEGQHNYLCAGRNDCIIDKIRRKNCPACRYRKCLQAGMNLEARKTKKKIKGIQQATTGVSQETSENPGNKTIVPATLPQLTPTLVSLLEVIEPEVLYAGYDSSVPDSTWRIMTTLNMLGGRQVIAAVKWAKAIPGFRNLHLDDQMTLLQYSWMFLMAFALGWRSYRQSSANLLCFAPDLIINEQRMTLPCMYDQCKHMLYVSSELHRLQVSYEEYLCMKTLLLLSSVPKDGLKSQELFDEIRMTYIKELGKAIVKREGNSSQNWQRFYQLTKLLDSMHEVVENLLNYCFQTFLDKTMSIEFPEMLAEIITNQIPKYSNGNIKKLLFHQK
Sequence of Peroxisome proliferator-activated receptor delta (Homo sapiens) (Q03181 whole entry, looked up): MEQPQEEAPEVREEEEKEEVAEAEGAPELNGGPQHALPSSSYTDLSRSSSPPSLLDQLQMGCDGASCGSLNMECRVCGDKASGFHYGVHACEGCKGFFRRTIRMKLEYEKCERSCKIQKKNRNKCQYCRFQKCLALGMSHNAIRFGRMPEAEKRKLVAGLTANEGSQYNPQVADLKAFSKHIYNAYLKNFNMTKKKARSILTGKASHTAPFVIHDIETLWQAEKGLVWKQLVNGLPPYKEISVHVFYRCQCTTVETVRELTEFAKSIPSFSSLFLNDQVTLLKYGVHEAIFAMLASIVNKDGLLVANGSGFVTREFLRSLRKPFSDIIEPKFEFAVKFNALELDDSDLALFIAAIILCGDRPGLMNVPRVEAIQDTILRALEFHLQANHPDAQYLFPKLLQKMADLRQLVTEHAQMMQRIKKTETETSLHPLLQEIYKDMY
Sequence of Tumor necrosis factor (Homo sapiens) (P01375 whole entry, looked up): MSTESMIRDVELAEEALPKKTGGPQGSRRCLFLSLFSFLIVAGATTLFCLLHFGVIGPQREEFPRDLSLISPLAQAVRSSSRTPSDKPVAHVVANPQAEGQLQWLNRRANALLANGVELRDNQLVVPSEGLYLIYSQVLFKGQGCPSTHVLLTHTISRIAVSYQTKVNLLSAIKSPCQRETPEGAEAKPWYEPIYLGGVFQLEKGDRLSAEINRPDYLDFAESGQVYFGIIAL
Sequence of Estrogen receptor (Homo sapiens) (P03372 whole entry, looked up): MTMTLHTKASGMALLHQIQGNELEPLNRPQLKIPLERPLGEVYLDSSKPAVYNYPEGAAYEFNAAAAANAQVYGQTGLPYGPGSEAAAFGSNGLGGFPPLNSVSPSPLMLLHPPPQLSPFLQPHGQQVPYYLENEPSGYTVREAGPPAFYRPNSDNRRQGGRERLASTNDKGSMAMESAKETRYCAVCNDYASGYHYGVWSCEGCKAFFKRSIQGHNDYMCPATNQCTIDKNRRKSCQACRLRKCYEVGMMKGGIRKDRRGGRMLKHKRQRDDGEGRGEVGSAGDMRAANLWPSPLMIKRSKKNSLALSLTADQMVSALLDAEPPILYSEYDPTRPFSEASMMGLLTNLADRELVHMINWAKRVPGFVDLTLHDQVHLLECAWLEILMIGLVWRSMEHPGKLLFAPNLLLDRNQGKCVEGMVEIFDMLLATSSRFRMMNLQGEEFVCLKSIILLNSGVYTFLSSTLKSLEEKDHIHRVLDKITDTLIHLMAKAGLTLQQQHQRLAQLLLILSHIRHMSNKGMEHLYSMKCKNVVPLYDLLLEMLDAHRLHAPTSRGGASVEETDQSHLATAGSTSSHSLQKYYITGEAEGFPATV
Sequence of Thyroid hormone receptor beta (Homo sapiens) (P10828 whole entry, looked up): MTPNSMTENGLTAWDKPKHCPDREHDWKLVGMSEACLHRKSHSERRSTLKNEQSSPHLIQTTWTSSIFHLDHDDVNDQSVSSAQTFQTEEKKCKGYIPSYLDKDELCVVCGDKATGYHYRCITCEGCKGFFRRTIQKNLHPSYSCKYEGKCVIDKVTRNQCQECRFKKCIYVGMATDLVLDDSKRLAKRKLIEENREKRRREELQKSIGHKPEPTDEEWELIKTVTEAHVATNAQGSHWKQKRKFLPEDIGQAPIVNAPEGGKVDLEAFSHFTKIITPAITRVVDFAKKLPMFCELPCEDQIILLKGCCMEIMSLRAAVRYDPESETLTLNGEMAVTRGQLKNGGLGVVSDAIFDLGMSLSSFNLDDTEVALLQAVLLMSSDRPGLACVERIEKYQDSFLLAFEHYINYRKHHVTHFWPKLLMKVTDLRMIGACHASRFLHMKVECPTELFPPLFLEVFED
Sequence of Peroxisome proliferator-activated receptor gamma (Homo sapiens) (P37231 whole entry, looked up): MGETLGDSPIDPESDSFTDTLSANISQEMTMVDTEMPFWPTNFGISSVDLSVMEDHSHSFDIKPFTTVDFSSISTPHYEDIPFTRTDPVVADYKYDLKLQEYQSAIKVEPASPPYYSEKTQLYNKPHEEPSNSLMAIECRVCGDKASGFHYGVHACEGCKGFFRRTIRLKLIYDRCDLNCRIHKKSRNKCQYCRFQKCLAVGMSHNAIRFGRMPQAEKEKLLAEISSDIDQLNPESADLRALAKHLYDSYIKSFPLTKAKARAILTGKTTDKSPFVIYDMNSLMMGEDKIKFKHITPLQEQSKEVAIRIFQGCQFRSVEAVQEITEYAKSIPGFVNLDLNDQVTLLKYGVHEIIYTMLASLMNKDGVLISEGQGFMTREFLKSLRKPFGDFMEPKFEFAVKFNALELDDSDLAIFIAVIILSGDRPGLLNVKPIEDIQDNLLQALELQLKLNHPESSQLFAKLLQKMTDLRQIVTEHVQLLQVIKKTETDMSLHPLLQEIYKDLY
Sequence of Vitamin D3 receptor (Homo sapiens) (P11473 whole entry, looked up): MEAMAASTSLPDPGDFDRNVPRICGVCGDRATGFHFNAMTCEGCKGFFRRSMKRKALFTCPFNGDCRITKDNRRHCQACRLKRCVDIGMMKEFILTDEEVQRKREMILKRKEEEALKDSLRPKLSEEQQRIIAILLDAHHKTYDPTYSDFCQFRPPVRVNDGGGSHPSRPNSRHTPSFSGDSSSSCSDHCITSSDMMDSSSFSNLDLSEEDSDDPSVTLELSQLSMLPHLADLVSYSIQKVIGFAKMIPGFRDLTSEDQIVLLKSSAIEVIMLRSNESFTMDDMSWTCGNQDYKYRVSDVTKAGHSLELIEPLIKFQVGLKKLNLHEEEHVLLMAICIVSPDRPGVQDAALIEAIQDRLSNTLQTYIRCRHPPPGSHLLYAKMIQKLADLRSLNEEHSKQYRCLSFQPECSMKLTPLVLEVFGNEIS
Sequence of Bile acid receptor (Homo sapiens) (Q96RI1 whole entry, looked up): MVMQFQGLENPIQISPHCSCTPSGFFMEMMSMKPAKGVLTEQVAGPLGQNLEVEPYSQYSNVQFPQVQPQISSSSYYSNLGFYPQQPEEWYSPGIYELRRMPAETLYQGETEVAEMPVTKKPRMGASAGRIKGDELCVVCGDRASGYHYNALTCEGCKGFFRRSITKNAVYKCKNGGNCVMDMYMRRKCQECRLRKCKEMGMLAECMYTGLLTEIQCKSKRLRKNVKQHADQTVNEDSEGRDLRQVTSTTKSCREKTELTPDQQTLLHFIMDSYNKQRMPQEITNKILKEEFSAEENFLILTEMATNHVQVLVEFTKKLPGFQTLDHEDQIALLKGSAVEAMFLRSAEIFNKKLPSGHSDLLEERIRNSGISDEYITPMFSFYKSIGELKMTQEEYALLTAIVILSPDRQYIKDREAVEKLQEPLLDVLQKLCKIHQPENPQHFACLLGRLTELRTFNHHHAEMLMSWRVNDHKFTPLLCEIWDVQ

Consider `Cc1cc(-c2ccc(N)c(C)c2)ccc1N`, for which the Potency result in test [1], in test [2], in test [4], in [6], in test [8] and in test [9] was “inactive” throughout. Besides, in test [10], the Potency entry was “inactive”. Besides, the outcome in test [3] and in test [5] was inactive. For the same compound, the activity change % (negative = inhibition) in test [7] was 4.51% (inactive) and -14.4% (inactive).

In the case of `COC(=O)Nc1cccc(OC(=O)Nc2cccc(C)c2)c1`, the Potency result in test [1] and in test [9] was “inactive” throughout. Besides, the values for the activation in test [11], in test [12] and in test [14] were 0.654% (inactive), -3.09% (inactive) and -1.26% (inactive), respectively. The compound was classed as inactive in [13] and in test [3]. The activity change % (negative = inhibition) in [7] was -5.68% (inactive). The Potency in test [8] is 42.2 µM (active).

As for `CC(C)CC(C)N` (configuration not stated), the Potency entry in test [1], in test [2], in test [4], in [6], in test [18] and in test [9] was “inactive” throughout. Moreover, in test [10], the Potency result was “inactive”. Also, the call in test [15], in [13], in test [3] and in test [17] was inactive. Further, the max response in [16] is -20.2%. Moreover, in test [19], the activation is 0.111% (inactive).

With `Cc1cnc[nH]1`, the Potency entry in test [1], in test [6], in [8], in [9] and in test [10] was “inactive” each time. Moreover, the activation in test [11] is -0.548% (inactive); in [12], -8.66% (inactive); in test [14], -0.55% (inactive); in [19], 1.06% (inactive). In addition, the outcome in [15], in test [13], in [3] and in test [17] was inactive.

`CCOC(=O)C1OC1(C)c1ccccc1` (configuration not stated): the Potency result in test [1], in test [4], in [8], in test [18] and in [9] was “inactive” throughout. Further, the activation in [12] is -3.51% (inactive); in [19], -0.466% (inactive). Moreover, the compound was called inactive in test [3] and in [17]. In addition, the activity change % (negative = inhibition) in test [7] is 6.83% (inactive).

As to `NNC(N)=S`, the Potency entry in test [2], in test [4], in test [6], in [8], in [18] and in [9] was “inactive” each time. The Potency result in test [10] is “inactive”. The activation in [11] is -2.79% (inactive); in test [12], 0.137% (inactive); in test [14] it was 0.227% (inactive); in test [19], 0.972% (inactive). Moreover, the outcome in test [13], in [3], in [5] and in test [17] was inactive. Besides, the activity change % (negative = inhibition) in [7] was 4.76% (inactive).

For `Cc1cc(Cl)ccc1O`, the Potency result in [1], in test [4], in test [6], in test [8], in test [18] and in [10] was “inactive” each time. Also, the activation in [11] is -2.04% (inactive); in test [12], 0.519% (inactive); in test [14] it was 0.374% (inactive). For the same compound, the outcome in test [13], in test [3], in test [5] and in [17] was inactive. Besides, the activity change % (negative = inhibition) in [7] is -9.26% (inactive).

For `O=S(=O)(O)F`, the Potency result in test [1], in test [2], in [6] and in [10] was “inactive” in each case. Moreover, the activation is 0.0183% (inactive) in test [11] and 0.54% (inactive) in test [19]. In addition, the compound was classed as inactive in test [13], in [3], in test [5] and in test [17]. The max response in test [16] was 7.1%.

Take `N#CCc1ccccc1`: the Potency entry in [2], in test [4], in test [8], in test [9] and in test [10] was “inactive” throughout. Besides, the compound was classed as inactive in test [13] and in [3]. Besides, in test [16], the max response is -33.3%. In test [7], the activity change % (negative = inhibition) is 23.1% (inactive). Also, the activation in test [14] was 0.487% (inactive); in test [19], -0.841% (inactive).
